Screens as filed in PubChem BioAssay.
Most compounds without a hit are left out; they make up all but 1.5% or so of the library.
PolyA inhibitor: blocks polyadenylation in yeast reporter cells. 0.02% of 300,000 active. S. cerevisiae SKY197-pL101 polyadenylation reporter, beta-gal luminescence; efflux-impaired pdr1/pdr3 knockout yeast; score 100 = 6 SD above DMSO. activity score, % at 12 µM;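 active = lowest replicate activity score at least 50, where 100 means six control SD above control mean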;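 also: yeast exposed to compound for 9 h at 30 °C; higher score means more reporter readthrough which indicates perturbed polyadenylation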
JMJD2C inh: blocks human GASC-1 demethylase activity | Q9H3R0 | GST-JMJD2C(1-420) H3K9me3 demethylation, DELFIA europium | inhibition, % at 2.35 µM | 0.069% of 330,000 active | AID 2099;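 active = more than half of a compound's replicate wells show inhibition beyond 50%, single wells judged on their own value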;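 also: signal counts dimethyl H3K9 product captured on neutravidin plate; 0% = median of DMSO wells and 100% = 0.3 times that DMSO median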
Target sequence (Q9H3R0 1-420 limits assumed): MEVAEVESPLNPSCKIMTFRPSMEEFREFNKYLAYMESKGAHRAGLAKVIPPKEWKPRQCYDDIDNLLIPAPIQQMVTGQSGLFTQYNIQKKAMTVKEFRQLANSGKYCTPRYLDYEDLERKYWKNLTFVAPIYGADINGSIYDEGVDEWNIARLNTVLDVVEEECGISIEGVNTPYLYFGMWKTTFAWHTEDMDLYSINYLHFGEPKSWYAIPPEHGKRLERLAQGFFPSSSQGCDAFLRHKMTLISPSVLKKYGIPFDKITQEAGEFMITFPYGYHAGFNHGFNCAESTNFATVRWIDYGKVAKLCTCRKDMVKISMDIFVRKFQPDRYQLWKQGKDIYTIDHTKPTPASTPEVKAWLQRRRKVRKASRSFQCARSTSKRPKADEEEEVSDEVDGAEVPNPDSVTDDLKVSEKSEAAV
NLRP3 yeast inh: inhibitors of NALP3 inflammasome in yeast; Yeast reconstituted NLRP3/ASC/caspase-1, beta-gal luminescence, 24 h; inhibition, % at 10 µM; 0.39% of 330,000 active;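 active = inhibition of 50% or more; inactive = inhibition below 50%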;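 also: plate controls were induced DMSO wells for no effect and uninduced yeast grown without galactose for full effect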
HDAC3 inh: inhibitors of human histone deacetylase 3; 0.15% of 320,000 active; O15379; inhibition, % at 8.3 µM; recombinant HDAC3, fluorogenic peptide/trypsin coupled, fluorescence; in the data active = inhibition above about 26%, passing the limit was not always enough
Efflux pump mplx: inhibitors of Candida antifungal efflux pumps expressed in yeast. S. cerevisiae Candida pump triplex, Nile Red efflux. inhibition, % at 10 µM. 0.44% of 330,000 active. AID 485275;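 active = plate passing quality check with inhibition over a set limit, or well fluorescence over plate mean plus 4 SD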;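 also: Nile Red retained in pooled yeast measured as flow cytometry median fluorescence; 0% = buffer negative control and 100% = Enniatin B positive control; higher means more Nile Red kept so more efflux inhibition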
NALP1 inh: blocks the NALP1 inflammasome reconstituted in yeast; S. cerevisiae NALP1/ASC/caspase-1 growth, X-gal OD620, 72 h; 0.61% of 280,000 active; AID 2071; inhibition, % at 10 µM; in the data active = inhibition mostly above about 24%, no sharp cut-off; inactive = mostly below about 32%
Cmpd fluor yeast: compound fluorescence in yeast efflux pump counter-screen; shares compounds with Efflux pump mplx; S. cerevisiae AD/pABC3, flow cytometry; fluorescence ratio to DMSO, % at 10 µM; 4% of 1,700 active;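 active = fluorescence ratio to DMSO above its plate's cutoff, the plate mean ratio plus 5 SD, cut at about 210% in these data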;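 also: unstained yeast with no Nile Red so the signal is compound autofluorescence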
Mdr1 pump inh: blocks the Candida albicans Mdr1 efflux pump in yeast | shares compounds with Efflux pump mplx | S. cerevisiae AD/CaMDR1, Nile Red efflux, flow cytometry | inhibition, % at 10 µM | 1% of 1,700 active; in the data active = inhibition above about 26%;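 also: 0% = DMSO vehicle and 100% = reference inhibitor; higher means more Nile Red retained so more efflux inhibition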
Cdr2 pump inh: Candida Cdr2 efflux pump inhibition; shares compounds with Efflux pump mplx; 4% of 1,700 active; Nile Red retention ratio vs DMSO, % at 10 µM; S. cerevisiae AD/CaCDR2, Nile Red retention, flow cytometry; in the data active = Nile Red retention ratio vs DMSO above about 190%;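 also: higher ratio means more blocking of Cdr2 efflux of the dye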
CaCdr1 efflux inh: blocks the Candida albicans Cdr1 efflux pump in yeast. shares compounds with Efflux pump mplx. S. cerevisiae AD/CaCDR1, Nile Red efflux, flow cytometry. inhibition, % at 10 µM. 1% of 1,700 active. AID 588522;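 active = inhibition above the screen-wide mean plus twice its standard deviation, cut at about 32% in these data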
* marks the source's active call; other numbers are inactive results; i = inactive; / = no result shown; + = active, no number.

SMILES	PolyA inhibitor	JMJD2C inh	NLRP3 yeast inh	HDAC3 inh	Efflux pump mplx	NALP1 inh	Cmpd fluor yeast	Mdr1 pump inh	Cdr2 pump inh	CaCdr1 efflux inh
CN(C)CCC(=O)c1ccc2c(c1)OCO2	4	-5	-1	0	0	17	/	/	/	/
COC(=O)c1nn(-c2ccccc2)c(=O)cc1Sc1ccc(Cl)cc1	-26	11	0	-1	0.6*	1	108	0	108	0
S=C(NCC1CCCO1)N1CCc2ccccc2C1 (centres undefined)	-6	5	7	1	0	0	95	0	89	0
CCn1ncc(Br)c1C(=O)Nc1sc2c(c1C(N)=O)CCC2	-11	0	22	-4	0	26	94	0	100	0
O=C(O)CCCN1C(=O)/C(=C\c2ccc(-c3nc4ccccc4s3)o2)SC1=S	1	3	14	8	1.1*	19	106	0	180	0
Cn1nnnc1SC1CC(=O)N(c2ccccc2)C1=O (centres undefined)	-3	-1	8	-7	0	32	/	/	/	/
Cn1ccc(NC(=O)c2ccc(Cl)cc2Cl)n1	/	-1	7	8	0	/	/	/	/	/
N#C/C(=C\c1ccc([N+](=O)[O-])o1)C(=O)Nc1ccc(F)cc1	-91	1	-8	2	1.6*	13	275*	1	172	1
CC(C)(C)c1nnc(NC(=O)COc2ccc3c(c2)OCO3)s1	4	1	26	-4	0	/	112	0	97	0
O=C(Oc1c(-c2ccccc2)c(=O)n2c3c(cccc13)CC2)c1cccc([N+](=O)[O-])c1	67*	-10	-29	-3	0.6*	8	102	0	101	0
CCOC(=O)c1cc(-c2ccccc2)n[nH]1	7	13	17	-4	0	-5	/	/	/	/
O=C(O)CCN1C(=O)/C(=C/c2ccc(-c3nc4ccccc4s3)o2)SC1=S	-1	0	14	18	1.9*	-18	137	0	+	0
COc1ccc(N)cc1C#N	31	2	-7	4	0.7*	0	100	0	108	0
Cc1ccc(S(=O)(=O)CCC(=O)OC2CC(C)OC2=O)cc1 (centres undefined)	/	0	0	-1	0	/	/	/	/	/
COc1ccc(-c2cnc(SCC(=O)Nc3nc(C(C)(C)C)cs3)n2Cc2ccco2)cc1	7	14	0	-3	0.4*	15	115	0	129	0
Cc1cc(N/N=C/c2ccc(F)cc2)nc(-n2nc(C)cc2C)n1	-14	-2	24	1	0	0	/	/	/	/
COC(=O)CNc1cc(S(=O)(=O)N2CCCCC2)ccc1Oc1cccc(C)c1	2	4	12	13	0	-8	/	/	/	/
CCc1c(C)nc2c(OC)cccc2c1SCCC(=O)O	-1	-3	-6	-4	10*	12	112	0	112	0
CCN1CCCC1CNS(=O)(=O)c1cc(Br)cc2c1N(C(=O)C1CC1)CC2 (centres undefined)	2	1	-8	-2	20*	3	103	0	97	0
C=CCNC(=O)Nc1ccc2oc(C)nc2c1	17	3	9	2	0	16	/	/	/	/
CC1CCCC(C)N1c1ccc(S(=O)(=O)N2CCOCC2)cc1Cl (centres undefined)	21	-6	23	-9	0	6	/	/	/	/
O=C(O)c1cc(NS(=O)(=O)c2ccc(N3CCCCC3)c([N+](=O)[O-])c2)cc(C(=O)O)c1	8	-2	-3	6	11*	15	103	0	107	0
O=C(O)CCN1CCN(S(=O)(=O)c2ccc3ccccc3c2)CC1	7	6	4	12	0	6	/	/	/	/
Cn1c(N)c(C(=O)COC(=O)c2ccccn2)c(=O)n(C)c1=O	4	0	-1	0	1.7*	-16	99	0	96	0
Cc1ccc(NC(=O)C2C3CCC(O3)C2C(=O)O)cc1Cl (centres undefined)	-9	11	12	-4	0	1	/	/	/	/
SMILES	PolyA inhibitor	JMJD2C inh	NLRP3 yeast inh	HDAC3 inh	Efflux pump mplx	NALP1 inh	Cmpd fluor yeast	Mdr1 pump inh	Cdr2 pump inh	CaCdr1 efflux inh
Cc1c(C)c2cc(Cl)c(OCC(=O)NC3CC(C)(C)NC(C)(C)C3)cc2oc1=O	11	18	-1	-3	0	20	/	/	/	/
Cc1ccc(SCc2cc(=O)[nH]c(Nc3nc(C)c4cccc(C)c4n3)n2)cc1	7	2	23	-4	0	-3	/	/	/	/
COc1ccc(Nc2ncnc3c2cnn3-c2ccccc2)cc1OC	-6	12	24	-1	1	17	/	/	/	/
COc1ccccc1C(=O)COC(=O)/C=C/c1ccccc1	-11	6	37	4	6.2*	19	111	0	100	0
COc1ccc(/C(N)=N/OC(=O)Oc2ccccc2)cc1OC	9	4	4	-9	5.8*	-2	101	0	96	0
COc1ccccc1NS(=O)(=O)c1cccc(C(=O)NCC(c2cccs2)N2CCOCC2)c1 (centres undefined)	/	0	20	0	0	/	/	/	/	/
COc1ccc(CCNCC(=O)Nc2ccc(C)c(Br)c2)cc1OC	1	10	20	-2	0	-8	/	/	/	/
CCCCNC(=O)c1ccc(Cn2c(=S)[nH]c3c([nH]c4ccc(OC)cc43)c2=O)cc1	17	1	15	-12	8.2*	3	100	0	96	0
CCN1C(=O)[C@H]2[C@@H](c3ccc(-c4cccc(Cl)c4)cc3)N3CCCC[C@@]3(C(=O)OC)[C@H]2C1=O	15	-1	18	11	0.7*	/	98	0	119	0
CCOC(=O)c1sc(=NC(=O)c2cccc(OC)c2)n(C)c1C	-13	0	15	3	0	-4	/	/	/	/
COc1ccccc1CC(=O)NC(=O)c1ccccc1O	4	-3	1	-28	3.0*	16	104	0	104	0
CC(C)c1ccc(NC(=O)C2CCCCN2S(=O)(=O)c2ccccc2)cc1 (centres undefined)	/	/	21	/	0	/	/	/	/	/
Nc1ccc2nc(-c3cccc(-c4nc5ccc(N)cc5[nH]4)c3)[nH]c2c1	3	3	25	-8	2.1*	-11	101	0	119	0
